# Results from PubChem BioAssay AID652067 (The Scripps Research Institute Molecular Screening Center, 2013).
# About 5,400 (1.5%) of roughly 370,000 compounds were called active.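 The calls were made as follows: active = activation above the mean of all tested compounds plus 3 SD (cut at about 5.5% in these data); inactive = the rest.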 The sample as a whole holds a higher share of actives than the screen did.
# Test system: DAF-12 nuclear receptor (Haemonchus contortus)
# Test: hcDAF-12 driven luciferase reporter activation – cell-based, luminescence, HEK293, lit1-tk-luc reporter, primary screen (AID 652067);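 also: 100% = response to 3 µM Δ7-dafachronic acid high control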
# Settings: HEK293 hcDAF-12 lit1-tk-luc reporter, at 6.8 µM, stronger effect = higher value, 0% DMSO, 100% Δ7-dafachronic acid
row,SMILES,activation
1,CCOC(=O)[C@@]12CN(C(=O)OC(C)(C)C)CC=C1N(Cc1ccc(OC)cc1)C(=O)[C@H]2CC(=O)NCc1ccc(OC)c(OC)c1,-1.83% (inactive)
2,O=C(NC1CCC1)c1ccc(C#Cc2cccc(F)c2)c[n+]1[O-],1.33% (inactive)
3,Cc1c(Cl)cccc1NC(=O)NCCCN1CCCC1=O,-0.07% (inactive)
4,COc1ccc(-c2csc(Cc3nc(O)cs3)n2)cc1,10.9% (active)
5,Cc1ccc(C2=CCN(C)C(=O)N2c2ccc(Cl)cc2)cc1,-0.28% (inactive)
6,Cc1oc(CC(C)C)c(CN2CCCC2)c1C(=O)O,-1.65% (inactive)
7,COc1ccc(-n2c(SCC(=O)Nc3ccc4cn[nH]c4c3)nnc2-c2cccnc2)cc1,-1.7% (inactive)
8,Nc1nc2c(ncn2[C@@H]2O[C@H](C(=O)N[C@@H](Cc3ccccc3)C(=O)NCc3ccccc3)[C@@H](O)[C@H]2O)c(=O)[nH]1,1.55% (inactive)
9,O=c1c2c(nc3cc(-c4cccc(Cl)c4)[nH]n13)CCCC2,8.74% (active)
10,COc1cc(Cl)ccc1OCc1cc(C(=O)N2CC[C@@H]3CCCC[C@H]3C2)no1,1.66% (inactive)
11,Cc1nc(CNc2ncnc3ccc(-c4ccc5c(c4)OCO5)cc23)cs1,-1.68% (inactive)
12,COC(=O)[C@]12C[C@H](CC(=O)NCc3ccccc3)C(=O)N(CCc3ccc(OC)c(OC)c3)C1=C[C@H](C(C)(C)C)O[C@@H]2C,-2.1% (inactive)
13,Cc1ccc(-n2nc(N)c3c(=O)oc(N(C)C)nc32)cc1,0.85% (inactive)
14,Cc1cccc(NC(=O)c2ccc3ccccc3n2)n1,9.6% (active)
15,COc1cc(C(O)c2nc3ccccc3n2C)cc(OC)c1OC (centres undefined),-1.25% (inactive)
16,O=C(Nc1cccc(Cl)c1)OC1CC2CC1[C@H]1CCCCN1[C@H]2Cc1ccccc1 (some centres undefined),-1.09% (inactive)
17,COC(=O)[C@]12C[C@H](CC(=O)N3CCOCC3)C(=O)N(Cc3ccc(Cl)cc3Cl)C1=C[C@H](C(C)C)O[C@@H]2C1CC1,-0.53% (inactive)
18,COc1ccc(C(=O)NCC[N+](C)(C)C)cc1,-0.19% (inactive)
19,Cc1ccccc1C(=O)N[C@H](C(=O)N1CCC[C@H]1C(=O)NCc1ccccc1)C(C)C,6.82% (active)
20,COC(=O)C1=C(C)N(Cc2ccc(C(F)(F)F)cc2)C(=NCc2ccccc2)NC1c1ccccc1C(F)(F)F (centres undefined),0.56% (inactive)
21,COC(=O)C1=C(C)N(Cc2cccc(C(F)(F)F)c2)C(=NCc2ccccc2)NC1c1ccccc1C(F)(F)F (centres undefined),-0.61% (inactive)
22,O=C(NCCc1c[nH]c2ccccc12)OCc1cn(-c2c(F)cccc2F)nn1,3% (inactive)
23,Cn1cnc(C(F)(F)F)c1-c1ccc([N+](=O)[O-])cc1,-1.54% (inactive)

row,SMILES,activation
1,O=C(O)c1ccccc1-c1ccccc1C(=O)Nc1ccccc1Br,1.04% (inactive)
2,Cc1ccccc1CN1CCCCC(NC(=O)Nc2ccccc2F)C1=O (centres undefined),-3.94% (inactive)
3,COc1ccc2c(CC(=O)OCC(=O)Nc3ccccc3[N+](=O)[O-])coc2c1,0.19% (inactive)
4,CCCCN(C)C(=O)c1ccc2c(c1)N(CC)C(=O)c1ccccc1S2(=O)=O,6.63% (active)
5,CC(Oc1ccccc1)C(=O)NN1Cc2ccccc2C1=N (centres undefined),-1.32% (inactive)
6,CCn1c(SCC(C)=O)nc2sc3c(c2c1=O)CCCC3,-0.57% (inactive)
7,C/C(=N\N(C)C)c1ccc(OCCOc2ccc([N+](=O)[O-])cc2)cc1,-0.12% (inactive)
8,CCOc1ccc(C2c3[nH]c4ccccc4c3CCN2Cc2cn(CC)nc2C)cc1 (centres undefined),6.76% (active)
9,C[C@H](NC(=O)c1ccccc1)C(=O)OCC(=O)c1c[nH]c2ccccc12,4.62% (inactive)
10,Fc1ccc(CNc2nc3ccccc3n3nnnc23)cc1,5.66% (active)
11,O=C(c1ccco1)N1CCN(C(=O)c2cc(-c3ccccc3F)no2)CC1,0.36% (inactive)
12,Cc1c(C=O)c2ccccc2n1CCOc1ccccc1,-3.86% (inactive)
13,O=C(Nc1ccccc1N1CCN(C(=O)c2ccccc2)CC1)c1ccco1,-1.91% (inactive)
14,Cc1ccc(NC(=O)c2cnc(SCC(=O)NCC3CCCO3)n(C)c2=O)cc1 (centres undefined),5.83% (active)
15,Cn1c(SCC(=O)c2ccccc2)ncc(C(=O)Nc2ccc(F)cc2)c1=O,0.15% (inactive)
16,COc1cc(NC(=O)C2CCCN(S(=O)(=O)c3ccc(C(C)(C)C)cc3)C2)cc(OC)c1 (centres undefined),-1.6% (inactive)
17,Cc1c(C(N)=O)sc2ncn(CCOc3ccccc3)c(=O)c12,-0.81% (inactive)
18,CC(=O)Nc1ccc(-c2nc3ccccc3o2)cc1,6.08% (active)
19,COc1ccc(-c2cc(C3CCN(c4ncccc4[N+](=O)[O-])CC3)[nH]n2)cc1,-1.95% (inactive)
20,O=[N+]([O-])c1cc(Br)c(O)c(/C=N/Nc2nc3ccccc3s2)c1,5.75% (active)
21,O=C(N1CCOCC1)N1CC[C@H]2[C@H](CCCN2Cc2ccc(F)cc2)C1,0.64% (inactive)
22,COc1ccc(C2CC(c3cccs3)=NN2C(=O)COC(=O)c2cc3ccccc3cc2O)cc1OC (centres undefined),-1% (inactive)
23,CN(C)S(=O)(=O)c1cccc(C(=O)N/N=C\c2ccco2)c1,0.08% (inactive)

row,SMILES,activation
1,C/C(=N\c1nc2ccccc2n1C)c1cc(Cl)ccc1O,4.18% (inactive)
2,CC(=O)Nc1ccc(NC(=O)COc2ccccc2C(=O)Nc2cccc(Cl)c2Cl)cc1,5.68% (active)
3,O=C(COC(=O)/C(=C/c1cccs1)c1cccs1)NCc1ccccc1Cl,-2.32% (inactive)
4,CCOC(=O)/C=C/c1ccccc1O,-0.51% (inactive)
5,O=C(CSc1nnc(-c2ccccn2)n1-c1ccc(Cl)cc1)Nc1ccccc1-c1ccccc1,-4.12% (inactive)
6,CN(CC(=O)Nc1ccc(Cl)cc1)C(=O)CNC(=O)c1ccc2ccccc2c1,6.25% (active)
7,COCc1ccc(C(=O)N2CCc3c([nH]c4ccccc34)C2c2ccccn2)s1 (centres undefined),0.63% (inactive)
8,Cc1ccc(OCc2nc3ccccc3n2C)cc1,11.3% (active)
9,COc1ccc(SSc2ccc(OC)cc2C(=O)O)c(C(=O)O)c1,0.58% (inactive)
10,COc1cc(NC(=O)COC(=O)CSc2ccc3ccccc3c2)c(C)cc1[N+](=O)[O-],2.93% (inactive)
11,O=C1CC(c2ccc3c(c2)OCO3)N=C2N(CC3CC3)C/C(=C/c3ccccc3)N12 (centres undefined),-3.84% (inactive)
12,COC(=O)C1=C(C)N(Cc2cccc(C(F)(F)F)c2)C(=NCc2ccccc2)NC1c1ccc(Cl)cc1 (centres undefined),-0.23% (inactive)
13,COCC(C)NC(=O)c1ccc(Cl)c(Cl)c1 (centres undefined),-2.09% (inactive)
14,Cc1nc2ccc(C(=O)N3CCN(C(=O)C(C)(C)C)CC3)cc2n1C1CCCC1,-2.87% (inactive)
15,C=C(C)C#CC(Cc1ccccc1)N(CC1CC1)/C(N)=N/C(=O)OCc1ccccc1 (centres undefined),-4.1% (inactive)
16,COc1ccc(-n2c(COc3ccccc3)nnc2SCC(=O)Nc2ccc3c(c2)OCO3)cc1,-3.31% (inactive)
17,O=C(COC(=O)c1cccc(Cl)c1)NC(=O)NCc1ccccc1,0.2% (inactive)
18,Nc1[nH]c(C(=O)c2ccc(Br)cc2)c(-c2ccc3c(c2)OCO3)c1C(=O)NCCc1c[nH]c2ccccc12,0.26% (inactive)
19,O=C(NCc1cccnc1)c1nc(-c2cccs2)no1,5.95% (active)
20,COc1ccc(CSc2nnc(SCC(=O)Nc3ccccc3C(F)(F)F)s2)cc1,-0.61% (inactive)
21,COC(=O)C1=C(C)N(Cc2ccc(C(F)(F)F)cc2)C(=NCc2ccc(C(F)(F)F)cc2)NC1c1cccc(Cl)c1 (centres undefined),-0.62% (inactive)
22,Cc1ccc(NC(=O)N2c3ccccc3SC2c2ccco2)c(C)c1 (centres undefined),0.47% (inactive)
23,CN(C)c1ccnc2sc(C(=O)c3ccccc3)c(N)c12,6.4% (active)

row,SMILES,activation
1,O=c1c2cc([N+](=O)[O-])ccc2nc2n1CCC2,-0.38% (inactive)
2,COC(=O)c1ccc(CNC(=O)c2ccc3oc(C(C)C)nc3c2)cc1,0.43% (inactive)
3,O=C(OCC(=O)c1c[nH]c2ccccc12)c1cccc(O)c1,8.68% (active)
4,Cc1cc(N=Nc2ccc3ccccc3c2)ccc1O,9.93% (active)
5,Cc1ccc(NC(=O)c2cc3ccccc3o2)cc1,10.5% (active)
6,CCSc1ccccc1C(=O)Nc1ccc2c(c1)OCO2,3.08% (inactive)
7,Cc1ccc(-n2c(COc3ccccc3)nnc2SCC(=O)Nc2ccc3c(c2)OCCO3)cc1,-2.77% (inactive)
8,CC(C)n1c(NCc2c[nH]c3ccccc23)nc2ccccc21,1.49% (inactive)
9,CC(C)c1cc(C(=O)O)on1,-0.85% (inactive)
10,COc1ccc(C(=O)NN2C(=O)C3C(c4ccccc4)C=CC(c4ccccc4)C3C2=O)cc1 (centres undefined),0.07% (inactive)
11,COC(=O)[C@]1(Cc2ccccc2)NC=C(C(=O)c2ccccc2)[C@@H]1c1cccc(OC)c1,-0.48% (inactive)
12,Cc1ccc(S(=O)(=O)Nc2nc3ccccc3nc2N2CCc3ccccc3C2)cc1,6.92% (active)
13,CC(C)c1ccc(C(=O)NCCCc2ccccc2)cc1,2.26% (inactive)
14,COc1ccc(C(C)(O)c2nc(-c3cc(F)cc(F)c3)cs2)cc1 (centres undefined),-1.58% (inactive)
15,CC(C)[C@@H](C)/C=C/[C@@H](C)[C@H]1CC[C@@H]2[C@]1(C)CCC1[C@]23C=C[C@]2(C[C@@H](O)CC[C@]12C)N(c1ccc([N+](=O)[O-])cn1)O3 (some centres undefined),-0.59% (inactive)
16,CCCCCCCCN1C(=O)[C@@H](CC(=O)N2CCN(C(=O)OCC)CC2)C[C@@]2(C(=O)OC)C1=C[C@H](C1CCCC1)O[C@@H]2C,-0.68% (inactive)
17,COc1cccc(N(C)C(=O)[C@@H](C)[C@@H](O)c2ccc3ccccc3c2)c1,-0.46% (inactive)
18,O=C(Nc1ccccc1)Nc1nnc(COc2ccccc2F)s1,-0.12% (inactive)
19,CC(=O)N1CCN(c2ccccc2NC(=S)NC(=O)c2cc3ccccc3o2)CC1,7.26% (active)
20,CCOc1ccccc1C(=O)N1CCC[C@@H]1C(=O)N1CCC[C@H]1C(=O)NCc1ccccc1,-0.98% (inactive)
